Here are results for 18 molecules from PubChem BioAssay.

Experiment [1] in a line: antimalarial activity against Dd2 strain (AID 2302;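 active = growth inhibition above 50% at the single 2 µM test dose, taken to imply half-maximal potency below 2 µM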;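 note: 0% = DMSO untreated growth and 100% = chloroquine plus artemisinin killed control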). The settings on record: P. falciparum Dd2 in RBCs, LDH growth readout, 72 h; at 2 µM; stronger effect = higher value.
Experiment [2] in a line: human hepatoma cell viability loss – ATP luminescence, cytotoxicity control for P. falciparum antimalarial project, primary screen (AID 2303;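 active = inhibition above 50%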;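 note: 0% = DMSO wells and 100% = digitonin-killed cells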). The following applies: HepG2 viability, 24-48 h, at 10 µM, stronger effect = higher value.
Experiment [3] concerns the target L-lactate dehydrogenase (Plasmodium falciparum (isolate CDC / Honduras)) (UniProt Q27743). The experiment in a line: PfLDH activity inhibition – cell lysate, 3D7 strain, counter-screen for P. falciparum growth inhibition project (AID 2304).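 Note: 0% = vehicle and 100% = reference inhibitor.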 The following applies: P. falciparum 3D7 crude extract, LDH APAD/NBT absorbance; at 2 µM; stronger effect = higher value.
Experiment [4] is described as follows: inhibition of 3D7 malaria parasite growth – strain 3D7 (AID 2306).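 Note: 0% = DMSO wells and 100% = chloroquine plus artemisinin control wells.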 The settings on record: P. falciparum 3D7 erythrocytic growth, LDH absorbance, 72 h; at 2 µM; stronger effect = higher value.
Experiment [5] has as its target Calcium-dependent protein kinase 1 (Plasmodium falciparum (isolate 3D7)) (UniProt P62344). As to the kind of experiment: PfCDPK1 kinase inhibitors, biochemical, TCAMS library (AID 1159585; cut-off not given, nearly all actives have IC50 up to about 0.98 µM;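 note: inhibitors leave more ATP so luminescence rises with inhibition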). The settings on record: recombinant PfCDPK1, Kinase-Glo ATP depletion luminescence.
For experiment [6], the target named is Plasmodium falciparum protein kinase 6 (PK6, PF3D7_1337100) (UniProt Q8IDW1). As to the kind of experiment: PfPK6 kinase inhibitors, biochemical, TCAMS library (AID 1159586). The settings on record: recombinant PfPK6, Kinase-Glo ATP depletion luminescence.
For experiment [7], the target named is Protein kinase 7 (PK7), Plasmodium falciparum 3D7 (PF3D7_0213400) (UniProt Q7YTF7). The experiment in a line: inhibition of Plasmodium PK7 catalytic activity – biochemical, TCAMS antimalarial set, Kinase-Glo luminescence (AID 1159587). The following applies: recombinant PfPK7, Kinase-Glo ATP depletion luminescence.
For experiment [8], the target named is Calcium-dependent protein kinase 4 (Plasmodium falciparum (isolate 3D7)) (UniProt Q8IBS5). As to the kind of experiment: PfCDPK4 kinase inhibitors, biochemical, TCAMS library (AID 1159588; cut-off not given, nearly all actives have IC50 up to about 0.91 µM). The settings on record: recombinant PfCDPK4, Kinase-Glo ATP depletion luminescence.

Values without a mark were called inactive. For part of these data: Results with a measured potency or affinity are listed apart. Calls of active or inactive are those of the source. Unless noted, the rule behind the calls is not given here.

Plasmodium falciparum protein kinase 6 (PK6, PF3D7_1337100), sequence (Q8IDW1 1-305): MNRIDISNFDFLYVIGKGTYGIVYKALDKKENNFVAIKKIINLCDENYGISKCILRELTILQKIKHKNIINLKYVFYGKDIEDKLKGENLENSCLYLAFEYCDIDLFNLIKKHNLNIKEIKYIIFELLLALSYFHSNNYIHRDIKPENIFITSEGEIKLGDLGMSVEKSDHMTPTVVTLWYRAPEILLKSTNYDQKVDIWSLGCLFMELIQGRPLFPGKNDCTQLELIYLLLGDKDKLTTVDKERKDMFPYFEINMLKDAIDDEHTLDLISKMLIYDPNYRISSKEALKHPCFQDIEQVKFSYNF
Calcium-dependent protein kinase 1 (Plasmodium falciparum (isolate 3D7)), sequence (P62344 whole entry, looked up): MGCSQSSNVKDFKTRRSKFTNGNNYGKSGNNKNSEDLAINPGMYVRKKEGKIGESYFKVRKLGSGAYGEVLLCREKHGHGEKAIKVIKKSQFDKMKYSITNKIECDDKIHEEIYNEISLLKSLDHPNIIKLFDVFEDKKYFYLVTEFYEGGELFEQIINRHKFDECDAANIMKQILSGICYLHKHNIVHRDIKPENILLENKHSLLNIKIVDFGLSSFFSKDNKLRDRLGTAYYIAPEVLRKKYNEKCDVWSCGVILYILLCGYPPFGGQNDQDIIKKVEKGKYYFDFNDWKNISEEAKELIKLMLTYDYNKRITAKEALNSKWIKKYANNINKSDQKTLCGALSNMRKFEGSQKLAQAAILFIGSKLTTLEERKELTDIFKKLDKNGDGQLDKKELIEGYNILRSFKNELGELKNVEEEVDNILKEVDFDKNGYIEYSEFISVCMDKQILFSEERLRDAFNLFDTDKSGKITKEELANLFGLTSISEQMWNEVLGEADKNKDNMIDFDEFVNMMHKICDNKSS
Protein kinase 7 (PK7), Plasmodium falciparum 3D7 (PF3D7_0213400), sequence (Q7YTF7 1-343): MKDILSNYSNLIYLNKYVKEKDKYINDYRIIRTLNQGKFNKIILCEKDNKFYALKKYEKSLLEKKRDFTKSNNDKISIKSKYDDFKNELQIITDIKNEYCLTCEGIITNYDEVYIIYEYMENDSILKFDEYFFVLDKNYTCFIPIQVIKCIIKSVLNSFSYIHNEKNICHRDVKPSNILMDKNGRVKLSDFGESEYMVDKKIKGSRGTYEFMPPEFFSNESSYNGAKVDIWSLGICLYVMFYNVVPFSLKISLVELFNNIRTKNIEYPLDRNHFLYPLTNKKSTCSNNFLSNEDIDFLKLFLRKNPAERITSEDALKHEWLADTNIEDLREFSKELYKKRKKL
Calcium-dependent protein kinase 4 (Plasmodium falciparum (isolate 3D7)), sequence (Q8IBS5 whole entry, looked up): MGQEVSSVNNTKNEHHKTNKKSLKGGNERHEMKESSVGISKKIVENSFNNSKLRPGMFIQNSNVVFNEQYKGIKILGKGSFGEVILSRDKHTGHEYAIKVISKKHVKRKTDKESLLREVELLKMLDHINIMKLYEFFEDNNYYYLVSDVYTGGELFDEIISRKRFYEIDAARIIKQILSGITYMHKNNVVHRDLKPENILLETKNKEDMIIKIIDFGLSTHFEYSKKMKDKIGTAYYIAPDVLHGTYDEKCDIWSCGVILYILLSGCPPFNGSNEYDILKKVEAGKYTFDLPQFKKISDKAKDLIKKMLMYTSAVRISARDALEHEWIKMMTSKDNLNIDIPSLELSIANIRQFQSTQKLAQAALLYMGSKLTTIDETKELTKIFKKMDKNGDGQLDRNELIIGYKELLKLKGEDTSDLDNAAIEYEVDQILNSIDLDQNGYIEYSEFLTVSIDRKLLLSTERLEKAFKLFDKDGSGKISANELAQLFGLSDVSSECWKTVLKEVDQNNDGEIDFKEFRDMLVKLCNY
L-lactate dehydrogenase (Plasmodium falciparum (isolate CDC / Honduras)), sequence (Q27743 whole entry, looked up): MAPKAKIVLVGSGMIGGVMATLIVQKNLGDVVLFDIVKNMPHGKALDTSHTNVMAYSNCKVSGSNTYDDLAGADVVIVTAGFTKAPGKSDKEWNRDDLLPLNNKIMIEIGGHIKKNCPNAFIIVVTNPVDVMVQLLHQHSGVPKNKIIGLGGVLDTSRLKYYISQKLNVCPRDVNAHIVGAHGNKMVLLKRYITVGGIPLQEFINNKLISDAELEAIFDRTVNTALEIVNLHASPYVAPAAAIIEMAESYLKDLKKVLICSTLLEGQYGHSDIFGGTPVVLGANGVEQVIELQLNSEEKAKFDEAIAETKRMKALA

In the case of `COc1ccc2nccc(NCC3(O)CCC(NCc4ccc5c(n4)NC(=O)CS5)CC3)c2n1` (centres undefined), the growth inhibition in experiment [1] was 23%; in experiment [4], 100% (active). In addition, the results for the inhibition in experiment [2] and in experiment [3] were 16% and 3%, respectively. Further, the result in experiment [5], in experiment [6], in experiment [7] and in experiment [8] was inactive.
For `COc1ccc2c(c1)nc(CN=C(N)N)n2Cc1ccc(Cl)cc1`, the growth inhibition was 99% (active) in experiment [1] and 102% (active) in experiment [4]. The inhibition in experiment [2] was 12%; in experiment [3], 4%. Also, the outcome in experiment [5], in experiment [6], in experiment [7] and in experiment [8] was inactive.
For `COc1ccc(F)cc1-c1ccccc1CNC(=O)c1cnn(-c2ccc([N+](=O)[O-])cc2)c1C(F)(F)F`, the growth inhibition was 75% (active) in experiment [1] and 89% (active) in experiment [4]. The inhibition in experiment [2] is -3%; in experiment [3], -4%. Also, the outcome in experiment [5], in experiment [6], in experiment [7] and in experiment [8] was inactive.
With `CN1CCN(c2cc3c(cc2Cl)CCN3C(=O)Cc2ccc(Cl)c(NC(=O)Nc3cccc(C#N)c3)c2)CC1`, the growth inhibition was 40% in experiment [1] and 99% (active) in experiment [4]. Further, the inhibition in experiment [2] and in experiment [3] was -1% in each case. In addition, the outcome in experiment [5], in experiment [6], in experiment [7] and in experiment [8] was inactive.
With `CC(C)c1cc(Oc2c(I)cc(CCNCc3ccccc3)cc2I)ccc1O`, the figures for the growth inhibition in experiment [1] and in experiment [4] were 54% (active) and 95% (active), respectively. Moreover, the inhibition in experiment [2] is 42%; in experiment [3] it was 4%. Besides, the outcome in experiment [5], in experiment [6], in experiment [7] and in experiment [8] was inactive.
As to `Cc1cc(N[C@@H](Cc2ccccc2)C(=O)NCCOc2ccccc2)nc(NCC2CCCCC2)n1`, the figures for the growth inhibition in experiment [1] and in experiment [4] were 75% (active) and 100% (active), respectively. In addition, the figures for the inhibition in experiment [2] and in experiment [3] were 30% and -1%, respectively. The outcome in experiment [5], in experiment [6], in experiment [7] and in experiment [8] was inactive.
On to `Cc1cc(N[C@@H](Cc2ccccc2)C(=O)NC2CCCC2)nc(NCCc2ccc(F)cc2)n1`, for which the growth inhibition in experiment [1] is 61% (active); in experiment [4], 100% (active). In addition, the inhibition in experiment [2] was 21%; in experiment [3] it was -2%. The outcome in experiment [5], in experiment [6], in experiment [7] and in experiment [8] was inactive.
In the case of `CCCCCn1c(Sc2ccc(C#N)c([N+](=O)[O-])c2)nnc1-c1ccc(OC)cc1`, the growth inhibition is 44% in experiment [1] and 88% (active) in experiment [4]. Also, the figures for the inhibition in experiment [2] and in experiment [3] were 8% and 4%, respectively. Also, the result in experiment [5], in experiment [6], in experiment [7] and in experiment [8] was inactive.
As to `COc1ccc(NC(=O)c2ccc(-c3cc(NC(=O)c4ccnc(N5CCCC5)c4)ccc3C)s2)cc1N1CCN(C)CC1`, the growth inhibition in experiment [1] and in experiment [4] was 100% (active) throughout. Besides, the figures for the inhibition in experiment [2] and in experiment [3] were 15% and 6%, respectively. The result in experiment [5], in experiment [6], in experiment [7] and in experiment [8] was inactive.
For `Cc1cccc(C)c1C1CCN(C2CCC(NC(=O)/C=C/c3ccccc3)CC2)CC1` (centres undefined), the growth inhibition was 45% in experiment [1] and 100% (active) in experiment [4]. For the same molecule, the inhibition was 42% in experiment [2] and -1% in experiment [3]. Further, the outcome in experiment [5], in experiment [6], in experiment [7] and in experiment [8] was inactive.
With `COc1ccc2nccc([C@@H](O)CN3CCC(NC(=O)C(c4ccccc4C)N4CCC(Cc5ccccc5)CC4)CC3)c2c1` (some centres undefined), the growth inhibition in experiment [1] is 97% (active); in experiment [4], 102% (active). Moreover, the inhibition in experiment [2] was 10%; in experiment [3] it was 3%. The result in experiment [5], in experiment [6], in experiment [7] and in experiment [8] was inactive.
Regarding `COc1cc2sc(=NC(=O)c3cccc([N+](=O)[O-])c3)n(C)c2cc1OC`, the results for the growth inhibition in experiment [1] and in experiment [4] were 79% (active) and 92% (active), respectively. Besides, the inhibition was 5% in experiment [2] and -3% in experiment [3]. Moreover, the result in experiment [5], in experiment [6], in experiment [7] and in experiment [8] was inactive.
Regarding `CCOc1cc(N)c2nc3ccc([N+](=O)[O-])cc3cc2c1`, the growth inhibition in experiment [1] is 78% (active); in experiment [4], 100% (active). Besides, the inhibition in experiment [2] was 73% (active); in experiment [3] it was 7%. For the same molecule, the result in experiment [5], in experiment [6], in experiment [7] and in experiment [8] was inactive.
As for `O=C(C=Cc1ccc(Cl)c(Cl)c1)NCCCCCN1CCC(CCCNC(=O)c2ccc3c(c2)OCO3)CC1`, the results for the growth inhibition in experiment [1] and in experiment [4] were 64% (active) and 98% (active), respectively. Moreover, the inhibition in experiment [2] was 38%; in experiment [3], -5%. Further, the result in experiment [5], in experiment [6], in experiment [7] and in experiment [8] was inactive.
Turning to `CC(C)N1CCC(N(Cc2ccc(-c3ccc(C(F)(F)F)cc3)cc2)C(=O)Cn2c(SCc3cccc(F)c3F)nc(=O)c3ccccc32)CC1`, the growth inhibition was 75% (active) in experiment [1] and 91% (active) in experiment [4]. Besides, the values for the inhibition in experiment [2] and in experiment [3] were 74% (active) and -4%, respectively. Moreover, the outcome in experiment [5], in experiment [6], in experiment [7] and in experiment [8] was inactive.
Consider `O=C(Nc1cccc(CN2CCN(C(=O)c3cccc(Cl)c3)CC2)c1)c1cccs1`, for which the growth inhibition in experiment [1] and in experiment [4] was 94% (active) throughout. Further, the inhibition in experiment [2] was 17%; in experiment [3], -6%. Besides, the result in experiment [5], in experiment [6], in experiment [7] and in experiment [8] was inactive.
On to `CC(Cc1ccc(CN2CCN(Cc3ccccc3)CC2)cc1)NCC(O)c1cccc(C(F)(F)F)c1` (centres undefined), for which the results for the growth inhibition in experiment [1] and in experiment [4] were 98% (active) and 97% (active), respectively. Besides, the inhibition in experiment [2] is 51% (active); in experiment [3], -7%. For the same molecule, the result in experiment [5], in experiment [6], in experiment [7] and in experiment [8] was inactive.
Regarding `CCN1CCN(Cc2ccc3nc(-c4cc(C)n(Cc5cc(Cl)ccc5OCc5ccccc5)n4)[nH]c3c2)CC1`, the growth inhibition was 97% (active) in experiment [1] and 102% (active) in experiment [4]. In addition, the inhibition in experiment [2] is 11%; in experiment [3], 2%. The outcome in experiment [5], in experiment [6], in experiment [7] and in experiment [8] was inactive.
